Measured values published in PubChem BioAssay AID463173 (ICCB-Longwood Screening Facility, Harvard Medical School, 2010).
The whole screen tested about 52,000 compounds, of which about 4,300 (8.3%) were called active. Cut-off read from the data, not from the text of the source: active = survival mostly below about 52% (no sharp cut-off); inactive = mostly above about 56%. This excerpt belongs to a sample that is enriched for actives.

What follows are compounds tested on DeltatarO mutant (assay: S. aureus survival, RN4220 and DeltatarO strains – OD600, teichoic acid synthesis inhibitors, primary screen (AID 463173)). Conditions: S. aureus RN4220 wild type/DeltatarO growth, OD600, 18 h, stronger effect = lower value, screened at 18.75 µg/mL (by protocol).

SMILES | survival
Cc1ccc(CNC(=O)c2nn(-c3ccc(Cl)cc3)nc2CO)cc1 | 94% (inactive)
CC(=O)N1Cc2ccccc2C(C)CC12CCCC2 (stereo unspecified) | 119% (inactive)
O=C(NCc1ccccc1Cl)c1ccc(Nc2nc3ccccc3n3nnnc23)cc1 | 84% (inactive)
CC(C)(C)C(=O)CSc1nc2ccsc2c(=O)n1Cc1ccccc1F | 126% (inactive)
Cc1cc(=O)[nH]c(SC(C)C(=O)Nc2ccccc2)n1 (stereo unspecified) | 90% (inactive)
CCOC(=O)c1cccc(NC(=O)N2CC=C(c3c[nH]c4ccccc34)CC2)c1 | 83% (inactive)
Cc1cccc(CC(=O)NC2CC(=O)N(c3ccccc3)C2)c1 (stereo unspecified) | -5% (active)
Cc1ccc(N2CCN(Cc3nnc(-c4ccccc4F)o3)CC2)c(C)c1 | 22% (active)
Cc1ccc(NC(=O)CN2C(=O)C(C)(C)c3ccccc32)cc1 | 78% (inactive)
CCc1cccc(C)c1NC(=O)CSc1nnc(CC)n2c1cc1occc12 | 67% (inactive)
Cc1ccc(CNC(=O)C2CCN(S(=O)(=O)c3cn(C)cn3)CC2)cc1 | 115% (inactive)
COc1ccccc1NC(=O)c1oc2ccccc2c1NC(=O)Cc1ccccc1 | 78% (inactive)
Cc1c(C(=O)N2CCCC2)oc2c1-c1nn(CC(=O)NC(C)c3ccccc3)cc1CC2 (stereo unspecified) | 72% (inactive)
Cc1ccc(C)c(NC(=O)Cn2c(=O)n(CCC(C)C)c(=O)c3cccnc32)c1 | 76% (inactive)
CC(C)CC(C(N)=O)N1C(=O)c2ccccc2C1=O (stereo unspecified) | 84% (inactive)
CCn1nc(C)c(CCN(C)C(=O)Nc2cc(OC)c(OC)c(OC)c2)c1C | 89% (inactive)
O=C(CSc1ncc2c(n1)-c1ccccc1N(Cc1ccc(F)cc1)S2(=O)=O)c1ccc(Cl)cc1 | 89% (inactive)
CC(C)Oc1ccc(CNC(=O)c2sc3ncccc3c2-n2cccc2)cc1 | 46% (active)
COc1cc(O)ccc1-c1nc2ccc(Br)cn2c1Nc1ccccc1C | 46% (active)
CCc1ccc(C(=O)CC2(O)C(=O)N(CCc3ccccc3)c3ccc(Br)cc32)cc1 (stereo unspecified) | 52% (inactive)
CCN(CC)S(=O)(=O)c1ccc2c(c1)N(CC(=O)NCCc1ccccc1)C(=O)CO2 | 76% (inactive)
O=C(NCc1ccccc1Cl)c1ccc2oc(=O)n(Cc3ccccc3)c2c1 | 72% (inactive)
CC(=O)N1CCc2cc(Br)cc(S(=O)(=O)CCC(=O)N3CCN(c4cccc(C)c4C)CC3)c21 | 45% (active)

SMILES | survival
COc1ccc(Br)cc1CNC(=O)CCC(=O)N1CCSc2ccccc21 | 41% (active)
Cc1ccc(C2C=C(c3ccc(F)cc3)Nc3nc(CCCO)nn32)cc1 (stereo unspecified) | 53% (inactive)
CC(=O)Nc1ccc(NC(=O)c2ccc3c(c2)CCN3S(=O)(=O)c2ccc(C)cc2)cc1 | 62% (inactive)
Cc1ccc(N2CCN(c3nc4c(S(=O)(=O)c5ccc(C)c(C)c5)nnn4c4ccccc34)CC2)c(C)c1 | 82% (inactive)
O=C(O)CNC(=O)c1sc2ccccc2c1Cl | 84% (inactive)
COc1ccc(NC(=O)CSc2nnc(-c3nonc3NC(C)=O)n2-c2ccccc2)cc1 | 60% (active)
CCOc1ccc(N2CC(c3nc4ccccc4n3Cc3cccc(C)c3)CC2=O)cc1 (stereo unspecified) | 42% (active)
O=C(Cc1ccc(Cl)cc1)Nc1ccc2nn(-c3ccccc3)nc2c1 | 81% (inactive)
CCCCN(C)CCCNC(=O)C1CCN(S(=O)(=O)CC)CC1 | 108% (inactive)
Cc1ccc(Nc2cc(C)c(C#N)c3nc4ccccc4n23)c(C)c1 | 38% (active)
O=C(CCC1N=C2c3ccccc3N=C(SCc3ccc(F)cc3)N2C1=O)NCc1cccs1 (stereo unspecified) | 135% (inactive)
CCc1cccc2c(-c3ccccc3)nc(SCC(=O)Nc3ccccc3OC)nc12 | 109% (inactive)
Cc1ccc(C=N/C(=N\NC(=O)c2ccccc2)c2ccccc2)o1 | 94% (inactive)
CC1CCCCN1C(=O)c1cc(-c2ccc(Br)cc2)on1 (stereo unspecified) | 66% (inactive)
Cc1ccc(S(=O)(=O)N(C#N)c2nc(C)cc(C)n2)cc1 | 71% (inactive)
Cc1cc(NC(=O)c2cccnc2)cc(-c2nc3cc(Cl)ccc3o2)c1O | 140% (inactive)
CC(C)NC(=O)C1CCN(C(=O)NCc2ccccc2)CC1 | 93% (inactive)
Cc1ccc(-c2c3c(=O)n(C)c(=O)n(C)c3cn2-c2cc(C)ccc2O)cc1 | 75% (inactive)
CC(C)c1cnc2c(c1SCC(=O)N1CCCCC1)c(=O)n(C)c(=O)n2C | 107% (inactive)
COc1ccc(C(=O)Nc2ccc(-c3nc4ncccc4o3)cc2C)cc1Br | 37% (active)
Cc1ccccc1OCCSc1nc2ccc(NC(=O)c3ccco3)cc2s1 | 25% (active)
Nc1cccc(-c2cn3ccccc3n2)c1 | 96% (inactive)
CSc1ccccc1NC(=O)CSc1ncccn1 | 108% (inactive)

SMILES | survival
CCOc1ccccc1CNC(=O)c1ccc2c(c1)sc1nc(-c3ccccc3)cn12 | 67% (inactive)
COc1cccc(CNC(=O)C2CCN(c3ncnc4c3nc3n4CCCCC3)CC2)c1 | 86% (inactive)
CC(=O)c1ccc(N2CCN(C(=O)Nc3cn(CC(C)C)c(=O)c4ccccc34)CC2)cc1 | 80% (inactive)
COc1ccc(Nc2nc(-c3ccccc3F)nc3ccccc23)cc1OC | 99% (inactive)
Cc1cccc(C(=O)NCCc2nc3ccccc3n2CCC(C)C)c1 | 99% (inactive)
COc1ccccc1NC(=O)C(C#N)Cc1cc2cc(C)cc(C)c2[nH]c1=O (stereo unspecified) | 98% (inactive)
O=C(NCCN1CCOCC1)c1ccncc1 | 96% (inactive)
CCc1c(C)c2ccc(O)c(CN3CCN(c4ccc(F)cc4)CC3)c2oc1=O | 55% (inactive)
CC(C)Oc1ccc(CNS(=O)(=O)c2cnc(N)nc2)cc1 | 115% (inactive)
COC(=O)c1ccc(Cn2c(=O)cc(C)c3c(C)nn(C)c32)cc1 | 66% (inactive)
COc1cc(-c2noc(CN3CCN(c4cccc(Cl)c4)CC3)n2)cc(OC)c1OC | 77% (inactive)
CCSc1ncc(Cl)c(C(=O)Nc2ccc(S(=O)(=O)N3CCCCC3)cc2)n1 | 87% (inactive)
CCc1nn(CC(=O)NCc2ccccc2)c(=O)c2cccn12 | 69% (inactive)
COc1ccccc1Nc1ncc(C(=O)Nc2ccc(OC)c(OC)c2)c2ccccc12 | 43% (active)
CCCCSCCCNC(=O)C1CCN(Cc2nc(-c3cccc(Br)c3)oc2C)CC1 | 68% (inactive)
COc1ccccc1CNC(=O)c1ccc(-c2nc(CS(=O)(=O)c3ccc(C)cc3)c(C)o2)cc1 | 73% (inactive)
Cc1ccc(C(=O)CC2(O)C(=O)N(CCc3ccccc3)c3ccc(Cl)cc32)cc1 (stereo unspecified) | 17% (active)
CCOC(=O)c1ccccc1NC(=O)Cn1c(=O)n(-c2cccc(C)c2)c(=O)c2c1c1cc(C)ccc1n2C | 68% (inactive)
N#CC(C#N)=C(C#N)c1cc2c([nH]1)CCCC2 | 81% (inactive)
NC(=O)C1CCN(C(=O)c2cc(-c3ccccc3)on2)CC1 | 98% (inactive)
COc1cccc(CSc2nc(-c3ccccc3OC)nc3c2Cc2c(CO)cnc(C)c2O3)c1 | 57% (inactive)
CN(C)CCNC(=O)C(=O)NCC(c1cccnc1)N1CCN(c2ccc(F)cc2)CC1 (stereo unspecified) | 69% (inactive)
CCS(=O)(=O)N1CCc2cc(C(=O)Nc3ccc(C(=O)OC)cc3)ccc21 | 49% (inactive)

SMILES | survival
COc1cc(NC(=O)CC2C(=O)N(c3ccc(Cl)cc3)C(=O)N2Cc2cccs2)cc(OC)c1 (stereo unspecified) | 85% (inactive)
CC(C)N(Cc1nc(-c2ccc(Cl)cc2)no1)C(=O)c1ccco1 | 68% (inactive)
COCCn1c(=N)c(C(=O)NCc2ccco2)cc2c(=O)n3cc(C)ccc3nc21 | 69% (inactive)
Cc1cc(C)c(NS(=O)(=O)c2ccc3c(c2)NC(=O)CCS3)c(C)c1 | 76% (inactive)
Cc1cc(C)c(NC(=O)C(=O)NCCc2csc(-c3ccc(F)cc3)n2)c(C)c1 | 67% (inactive)
O=C(O)c1ccc(NC(=O)c2ccc(Cl)c(S(=O)(=O)N3CCCCCC3)c2)cc1 | 131% (inactive)
COc1ccc(CNC(=O)Cn2c(=O)cc(-c3ccccc3)c3c(C)nn(C)c32)cc1 | 67% (inactive)
COc1ccc(NC(=O)CSC2=Nc3ccccc3C3=NC(CC(=O)NCc4ccc(F)cc4)C(=O)N23)cc1 (stereo unspecified) | 55% (inactive)
COc1ccc(NC(=O)c2cc3nc(-c4ccc(Cl)c(Cl)c4)cc(C(F)(F)F)n3n2)c(OC)c1 | 47% (active)
CCC(Oc1ccccc1)C(=O)Nc1nnc(S(=O)(=O)N(CC)CC)s1 (stereo unspecified) | 104% (inactive)
Cc1nc(Nc2ccc(Cl)cc2)cc(-c2ccccc2)n1 | -4% (active)
COCCCNc1ncnc2c1cnn2-c1ccc(F)cc1 | 86% (inactive)
O=C(c1cc(=O)c2cc(Cl)ccc2o1)N(Cc1ccccc1)C1CCS(=O)(=O)C1 (stereo unspecified) | 51% (inactive)
Cc1cc(C)cc(OCc2cc(=O)n3cc(C)sc3n2)c1 | 81% (inactive)
Cc1ccc(C)c(NC(=O)C2CCCN2S(=O)(=O)c2ccc3c(c2)n(C)c(=O)c(=O)n3C)c1 (stereo unspecified) | 38% (active)
O=C(NCC(c1ccco1)S(=O)(=O)c1ccc(Cl)cc1)c1ccc(C(F)(F)F)cc1 (stereo unspecified) | 17% (active)
Cc1cccc(NC(=O)c2c(C)cc(C)nc2SCC(=O)Nc2c(C)cc(C)cc2C)c1 | 52% (inactive)
COc1ccccc1C(=O)Nc1c(C(=O)N2CCN(c3ccc(F)cc3)CC2)oc2ccccc12 | 0% (active)
CCCCc1ccc(C(=O)Nc2ccc3nc(N4CCN(CC)CC4)cc(C)c3c2)cc1 | 36% (active)
CCc1ccccc1NC(=O)C(=O)NCC(c1cccnc1)N1CCc2ccccc21 (stereo unspecified) | 58% (inactive)
Cc1ccc(CNC(=O)CN(c2ccc(C)cc2)S(=O)(=O)c2c(C)nn(C)c2C)cc1 | 73% (inactive)
Cc1cccc(C)c1NC(=O)c1ccc2nc(CCc3ccccc3)oc2c1 | 69% (inactive)
